From PubChem BioAssay (NCI)
Compounds without any hit were thinned out: in the full panel of roughly 79,000, 15% have a hit. Active and inactive are the calls of the source. Cut-off read from the data, not from the text of the source: active = growth inhibition above about 70%; inactive = the rest.

How the values were obtained:
[1] = NCI Yeast Anticancer Drug Screen. Data for the rad52 strain (AID 147);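 note: 0% = growth of vehicle-treated control cultures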; settings: S. cerevisiae rad52 mutant growth inhibition, hits give high values
In short: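 Here a repair-compromised yeast strain receives each compound; its growth is then quantified and normalised to vehicle-only controls.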

[2] = NCI Yeast Anticancer Drug Screen. Data for the wt1 strain (AID 149);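 note: 0% = growth of vehicle-treated wt1 cultures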; settings: S. cerevisiae wt1 strain (SPY 50644) growth inhibition, hits give high values
In short: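 Using yeast strain wt1, compound-induced growth inhibition was determined against vehicle-treated cultures.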

[3] = NCI Yeast Anticancer Drug Screen. Data for the rad50EPP+ strain (AID 151);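 note: 0% = growth of vehicle-treated control cultures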; settings: S. cerevisiae rad50 mutant strain, hits give high values
In short: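 Read-out is yeast growth inhibition relative to vehicle; cells used were the rad50EPP+ strain.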

[4] = NCI Yeast Anticancer Drug Screen. Data for the mgt1 strain (AID 153); settings: S. cerevisiae mgt1 mutant growth inhibition, hits give high values
In short: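 Measured: inhibition of mgt1 yeast growth by compound, normalized to vehicle-treated cultures.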

[5] = NCI Yeast Anticancer Drug Screen. Data for the rad50 strain (AID 155);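 note: 0% = growth of vehicle-only cultures of the same strain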; settings: S. cerevisiae rad50 strain growth inhibition, hits give high values
In short: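 Relative growth inhibition (compound vs vehicle) was measured in yeast with a defined repair-gene alteration.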

[6] = NCI Yeast Anticancer Drug Screen. Data for the mec2-1 strain (AID 157); settings: S. cerevisiae mec2-1 strain, hits give high values
In short: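 Using mec2-1 yeast: add compound, measure growth, express inhibition versus vehicle-treated cultures.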

[7] = NCI Yeast Anticancer Drug Screen. Data for the rad14 strain (AID 159);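 note: 0% = growth of vehicle-treated control cultures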; settings: S. cerevisiae rad14 strain growth inhibition, hits give high values
In short: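 Screen for anticancer potential: a yeast strain altered in DNA damage repair is grown with compound, and reduced growth is quantified against vehicle controls.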

[8] = NCI Yeast Anticancer Drug Screen. Data for the sgs1 mgt1 strain (AID 161);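 note: 0% = growth of cultures given vehicle only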; settings: S. cerevisiae sgs1 mgt1 strain, hits give high values
In short: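 Percent growth inhibition was derived by comparing compound-exposed mutant yeast with vehicle-exposed cultures. The strain carries alterations in DNA damage repair.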

[9] = NCI Yeast Anticancer Drug Screen. Data for the CLN2oe strain (AID 163);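 note: 0% = growth of vehicle-only control cultures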; settings: S. cerevisiae CLN2oe strain, hits give high values
In short: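 Whole-cell yeast growth assay. A strain engineered for altered cell-cycle control received compound, and inhibition relative to vehicle-treated cultures was recorded.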

[10] = NCI Yeast Anticancer Drug Screen. Data for the cln2 rad14 strain (AID 165);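 note: 0% = growth equal to vehicle treated cultures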; settings: S. cerevisiae cln2 rad14 strain, hits give high values
In short: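 Yeast strain cln2 rad14, bearing defects in cell cycle control and DNA repair, serves as the test system; values reflect growth inhibition compared with vehicle.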

[11] = NCI Yeast Anticancer Drug Screen. Data for the bub3 strain (AID 167); settings: S. cerevisiae bub3 mutant strain, hits give high values
In short: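 Screening used yeast with an engineered genetic alteration affecting cell cycle control. Compound-exposed cultures were compared with vehicle cultures, and reduced growth was taken as inhibition.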

[12] = NCI Yeast Anticancer Drug Screen. Data for the wt2 strain (AID 169);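 note: 0% = growth of vehicle-treated yeast cultures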; settings: S. cerevisiae wt2 strain growth inhibition, hits give high values
In short: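 Treated yeast vs. vehicle-treated yeast: growth inhibition determined.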

[13] = NCI Yeast Anticancer Drug Screen. Data for the mlh1 strain (AID 171);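 note: 0% = growth of vehicle-treated control cultures of the same strain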; settings: S. cerevisiae mlh1 strain growth inhibition, hits give high values
In short: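 A yeast strain with a defined genetic lesion serves as the test organism. Cultures receive compound or vehicle, and growth is measured.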

[14] = NCI Yeast Anticancer Drug Screen. Data for the mlh1 rad18 strain (AID 175); settings: S. cerevisiae mlh1 rad18 strain growth inhibition, hits give high values
In short: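 Steps: expose repair-defective yeast to compound; measure growth; express inhibition against vehicle-treated controls.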

[15] = NCI Yeast Anticancer Drug Screen. Data for the rad18 strain (AID 177); settings: S. cerevisiae rad18 mutant growth inhibition, hits give high values
In short: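 Measured value is growth inhibition of a yeast strain bearing a DNA repair alteration, referenced to vehicle-treated cells.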

[16] = at 5.0 µM (retest, dose inferred, filed as 0.5)
[17] = at 50.0 µM (retest, dose inferred, filed as 5.0)

Measured: growth inhibition

CC(=O)Nc1ccc2c(c1)Cc1cc(N=C3C=CC(=O)O3)ccc1-2
inactive: [1]; at 1.2 µM 11% | [1]; at 3.7 µM 27% | [2]; at 1.2 µM 0% | [2]; at 3.7 µM 14% | [2]; at 11.0 µM 41% | [3]; at 1.2 µM 37% | [4]; at 1.2 µM 9% | [4]; at 3.7 µM 19% | [4]; at 11.0 µM 67% | [5]; at 1.2 µM 9% | [5]; at 3.7 µM 31% | [5]; [16] 60% | [5]; at 50.0 µM 28.6% | [6]; at 1.2 µM 19% | [6]; at 3.7 µM 31% | [6]; at 50.0 µM 15.8% | [7]; at 1.2 µM 12% | [7]; at 3.7 µM 27% | [8]; [16] 54% | [8]; at 50.0 µM 49.1% | [9]; at 1.2 µM 6% | [9]; at 3.7 µM 16% | [9]; at 11.0 µM 47% | [10]; [16] 9% | [10]; at 50.0 µM 24.9% | [11]; at 1.2 µM -1% | [11]; at 3.7 µM 7% | [11]; [16] 32% | [11]; at 50.0 µM 29.5% | [12]; at 1.2 µM 0% | [12]; at 3.7 µM 18% | [13]; at 1.2 µM 12% | [13]; at 3.7 µM 25% | [14]; at 50.0 µM 0.7% | [15]; at 1.2 µM 12% | [15]; at 3.7 µM 31%
active: [1]; at 11.0 µM 85% | [1]; at 33.0 µM 99% | [1]; at 100.0 µM 99% | [2]; at 33.0 µM 99% | [2]; at 100.0 µM 99% | [3]; at 3.7 µM 77% | [3]; at 11.0 µM 96% | [3]; at 33.0 µM 99% | [3]; at 100.0 µM 99% | [4]; at 33.0 µM 99% | [4]; at 100.0 µM 99% | [5]; at 11.0 µM 81% | [5]; at 33.0 µM 99% | [5]; [17] 99% | [5]; at 100.0 µM 99% | [6]; [16] 87% | [6]; at 11.0 µM 89% | [6]; at 33.0 µM 99% | [6]; [17] 99% | [6]; at 100.0 µM 99% | [7]; at 11.0 µM 84% | [7]; at 33.0 µM 99% | [7]; at 100.0 µM 99% | [8]; [17] 99% | [9]; at 33.0 µM 99% | [9]; at 100.0 µM 99% | [10]; [17] 99% | [11]; at 11.0 µM 72% | [11]; at 33.0 µM 99% | [11]; [17] 99% | [11]; at 100.0 µM 98% | [12]; at 11.0 µM 93% | [12]; at 33.0 µM 99% | [12]; at 100.0 µM 95% | [13]; at 11.0 µM 93% | [13]; at 33.0 µM 99% | [13]; at 100.0 µM 99% | [14]; [16] 82% | [14]; [17] 99% | [15]; at 11.0 µM 91% | [15]; at 33.0 µM 99% | [15]; at 100.0 µM 99%
